The test concerns Aedes aegypti neuropeptide Y-like receptor 7 (NPYLR7). Description: agonists of mosquito NPYLR7 receptor, primary screen, cell-based, Aedes aegypti, calcium fluorescence, mosquito biting behavior (AID 1259423).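 Also: 0% = vehicle and 100% = reference agonist at the receptor.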 To be noted: HEK293T NPYLR7/Galpha15, GCaMP6s calcium fluorescence, at 10 µM, stronger effect = higher value.
Setting [1] is: measured here: Max-Min RFU normalised activation.

The source of these data is PubChem BioAssay AID1259423 (Fisher Drug Discovery Resource Center, 2018).

Several values for one entry are separate records, joined by “and”; a condition that tells them apart may be missing. Equal values may be shown once. Out of some 270,000 compounds screened, about 410 (0.15%) were called active. Rule as the data show it: active = activation above about 40%; inactive = the rest, inconclusive results apart. The entries come from a sample that favours actives as a whole. A structure can be active in one record and inactive in another.

Regarding `CC(C(=O)O)N1C(=O)/C(=C/c2ccc(N(C)C)cc2)SC1=S` (stereo unspecified), the activation is 64.5% (active). Under setting [1], the activation came out at 54.2%.
In the same order, the values of `N#Cc1cc2cc(Cl)cc(Cl)c2oc1=O` are 189% (active) and 162%.
In the case of `COCCN(Cc1cc(NC(=O)c2cccc(F)c2)ccc1N(C)C)C(=O)NC(C)(C)C`, the activation is -2.37% (inactive). The activation under setting [1] was -0.561%.
In the case of `CC(C)CNC(=O)c1ccc2c(=O)n(Cc3ccccc3)c3nn(CC(N)=O)c(=O)n3c2c1`, the activation was 2.33% (inactive). Further, the activation under setting [1] was -0.424%.
The corresponding values for `CCOc1ccc(NC(=O)CSc2nc3c(c(=O)n2CCOC)SC(C)C3)cc1` (stereo unspecified) are 3.32% (inactive) and 0.972%.
The corresponding values for `N#CC1C(=N)SC(=N)C(C#N)C1c1cccc(O)c1` (stereo unspecified) are 51% (active) and 53%.
The corresponding values for `CCOC(C)c1noc(CNC2(c3noc(CC)n3)CCCC2)n1` (stereo unspecified) are 3.73% (inactive) and 1.21%.
`Cc1ccc(C2(c3noc(CN(C)Cc4ccc5ccccc5n4)n3)CCCC2)cc1`: the activation was 32.2% (inactive) and 4.89% (inactive). Further, under setting [1], the activation is 24.1% and 13.2%.
`O=C1NC(c2ccc3c(c2)OCO3)C(C(=O)c2ccccc2)C(O)(C(F)(F)F)N1` (stereo unspecified): the activation was 42.8% (active). The activation under setting [1] is 72%.
On to `CCOc1ccc(N2CC(NC(=O)Nc3ncccc3C)CC2=O)cc1` (stereo unspecified), for which the activation was 2.56% (inactive). Also, the activation under setting [1] amounted to -0.89%.
As for `CC(=O)N1CCc2c(sc(NC(=O)c3cccs3)c2-c2nc3ccccc3s2)C1`, the activation was 3.8% (inactive). The activation under setting [1] was 5.03%.
In the same order, the values of `Fc1ccccc1-c1noc2c1CN(Cc1cccn1-c1ncccn1)CC2` are 8.24% (inactive) and 5.36%.
The corresponding values for `O=C1OCCN1Cc1nc(CCc2ccccc2)nn1-c1ccccn1` are -2.22% (inactive) and -8.03%.
With `COCCNC(=S)N(CCC#N)CCN(CCC#N)C(=S)NCCOC`, the activation is -2.49% (inactive). Besides, under setting [1], the activation was -3.45%.
The corresponding values for `Cc1ccc(F)c(-n2nnnc2CSCC(=O)NC(C)(C)C)c1` are 1.4% (inactive) and 3.68%.
The corresponding values for `COc1ccc(C(=O)Nc2cc(C(F)(F)F)ccc2Cl)cc1[N+](=O)[O-]` are 1.83% (inactive) and 0.579%.
With `CC(=O)N1CCC(C(=O)N2CCCC(C(=O)c3ccc(C(F)(F)F)cc3)C2)CC1` (stereo unspecified), the activation was 0.616% (inactive). Further, the activation under setting [1] is -1.09%.
The corresponding values for `COc1cc(C=C2C=c3c(O)cccc3=C2O)cc(Cl)c1O` are 203% (active) and 183%.
The corresponding values for `Cc1cccc(C(=O)O/N=C\c2ccc(Br)cc2)c1` are 0.973% (inactive) and 3.02%.
In the case of `CCC(=O)Nc1cccc(OCC(=O)N2CCCC2c2nonc2C)c1` (stereo unspecified), the activation was -16.1% (inactive). In addition, under setting [1], the activation worked out at -16.7%.
For the compound `CC(C)c1ccc(C2CC(c3ccccc3)=Nc3ncnn32)cc1` (stereo unspecified), the activation is 4.24% (inactive). In addition, the activation under setting [1] was 2.65%.
As to `Nc1[nH]n(-c2c(Cl)cc(Cl)cc2Cl)c(=O)c1N=Nc1cccc(C(F)(F)F)c1`, the activation is -0.505% (inactive). In addition, the activation under setting [1] stood at -6.22%.
In the same order, the values of `O=S(=O)(Cc1ccc(F)cc1)NCc1ccccc1OC(F)F` are 1.17% (inactive) and 1.23%.
In the same order, the values of `CCC(N)(C(=O)OC)c1ccccc1` (stereo unspecified) are 8.89% (inactive) and 3.04%.
The corresponding values for `COc1cc(/C=C2/C(=O)N(c3ccc(Cl)c(Cl)c3)N=C2C)cc(Br)c1O` are -1.16% (inactive) and 5.59%.
On to `Cc1nc2ccccc2c(=O)n1N=Cc1ccc(OCc2ccccc2)cc1`, for which the activation was -6.32% (inactive). The activation under setting [1] was -12.4%.
In the same order, the values of `CCN1C(=O)CSC1=C(C#N)C(N)=O` are 4.07% (inactive) and -0.252%.
The corresponding values for `CC(=O)N1CCN(C(=O)COc2c(C)cc(Br)cc2Cl)CC1` are 2.73% (inactive) and 1.6%.
The corresponding values for `O=C(O)c1[nH]ncc1CN1CCCC(c2[nH]ncc2Cc2ccccc2)C1` (stereo unspecified) are 2.78% (inactive) and 3.74%.
Consider `Fc1ccc(N2CCC(N3CCCC(Nc4ccccc4)C3)CC2)cc1` (stereo unspecified), for which the activation is -4.09% (inactive) and -0.074% (inactive). For the same compound, under setting [1], the activation was -9.41% and 0.61%.
Consider `Cn1nc(C(F)(F)F)cc1C(=O)N1CCCC(O)(CO)CC1` (stereo unspecified), for which the activation was 3.25% (inactive). Besides, the activation under setting [1] is 1.85%.
In the same order, the values of `COc1ccc(-c2cccc(-c3nnc(C)s3)c2)c(OC)c1` are 2.95% (inactive) and 1.01%.
The corresponding values for `NC(=O)[C@@H]1CN2CCN(C(=O)c3ccco3)C[C@@H]2[C@H]1c1ccccc1` are 2.73% (inactive) and 0.0894%.
In the same order, the values of `O=C1CCC(C(=O)N(Cc2ccc(F)cc2)C2CC2)=NN1c1ccccc1` are 2.48% (inactive) and 1.4%.
In the case of `NC(=O)CN1C(=O)COc2ccccc21`, the activation was -19.8% (inactive). Moreover, under setting [1], the activation came out at -26.8%.
The corresponding values for `OCc1ccc(CN2CCC(Oc3ccc(Cl)cc3)CC2)o1` are 2.49% (inactive) and 0.105%.
The corresponding values for `Cc1cc2nc3c(=O)[nH]c(=O)nc-3n(C[C@H](O)[C@H](O)[C@H](O)CO)c2cc1C` are 71.4% (active) and 64.2%.
In the same order, the values of `Cc1csc(=Nc2ccccc2)n1C1CCCC1` are 1.06% (inactive) and 7.29%.
For the compound `CCCn1nccc1C(=O)Nc1cc2c(C)cc(=O)oc2cc1C`, the activation was -4.21% (inactive). Also, the activation under setting [1] was -5.15%.
The corresponding values for `O=C(c1ccco1)N(Cc1cccc(Cl)c1)CC1CC(c2ccccc2F)=NO1` (stereo unspecified) are -2.38% (inactive) and 16.5%.
The corresponding values for `C(=C\c1nn2c(CN3CCCCC3)nnc2s1)/c1ccccc1` are 1.3% (inactive) and 0.534%.
In the same order, the values of `O=P1(Nc2cc(C(F)(F)F)ccc2Cl)C=C(c2ccccc2)OC(c2ccccc2)=C1` are 52.5% (active) and 88.3%.
On to `Cc1nc2c(=O)n(CC(=O)Nc3ccc(F)cc3)nc(-c3ccc(F)cc3)c2s1`, for which the activation was -3.19% (inactive). Under setting [1], the activation amounted to -5.39%.
In the same order, the values of `O=c1c2ccccc2sn1CN1CCN(c2ccc(C(F)(F)F)cn2)CC1` are 10.9% (inactive) and 3.72%.
In the same order, the values of `CC(C(=O)O)N1C(=O)/C(=C/c2ccccn2)SC1=S` (stereo unspecified) are -2.67% (inactive) and -6.6%.
The corresponding values for `N#C/C(=C\c1ccc2noc(-c3ccccc3)c2c1)C(=O)Nc1ccccc1C#N` are 22.3% (inactive) and 18.1%.
Take `Cc1ccn(-c2ccc(NC3CC4CCC3O4)nn2)n1` (stereo unspecified): the activation was 7.09% (inactive). The activation under setting [1] was 3.85%.
The corresponding values for `CC1CCC(C(C)C)C(OCC(O)CN2CCN(CCO)CC2)C1` (stereo unspecified) are 0.73% (inactive) and 22.3%.
The corresponding values for `Brc1ccc(Oc2nc(N3CCCC3)nc(N3CCCC3)n2)cc1` are -2.87% (inactive) and -5.23%.
The corresponding values for `O=C(NCC1CCCO1)c1cccc(Nc2c(Oc3cccc(Cl)c3)cnn(-c3ccccc3)c2=O)c1` (stereo unspecified) are 0.00562% (inactive) and 12.8%.
Consider `Cc1c(C(=O)N2CCCCC2CCc2ccc(O)cc2)oc2c(F)cccc12` (stereo unspecified), for which the activation was -1.59% (inactive). Also, the activation under setting [1] worked out at -5.83%.
On to `COCCCN1COc2ccc3c(c2C1)O/C(=C\c1cccc(OC)c1OC)C3=O`, for which the activation was 26.3% (inactive). Moreover, the activation under setting [1] is 20.7%.
For `O=C(CNCCN1CCOCC1)N(Cc1ccccc1)Cc1cccs1`, the activation is -7.58% (inactive). Further, under setting [1], the activation was -12.6%.
In the same order, the values of `CCCc1cc(=O)n2[nH]c(C)c(-c3cccc4ccccc34)c2n1` are -15.2% (inactive) and -20.4%.
The corresponding values for `COc1cc(C(=O)N2CCOC(c3ccccc3)C2)cc(OC)c1C` (stereo unspecified) are 77.6% (active) and 58.9%.
The corresponding values for `CCCCNc1ncnc2sc3c(c12)CCC(C)C3` (stereo unspecified) are 1.78% (inactive) and 2.41%.
Regarding `COc1cc2c(cc1O)[C@@H](Cc1ccc(O)cc1)[N+](C)(C)CC2`, the activation is 5.5% (inactive). In addition, under setting [1], the activation is -4.18%.
`COc1ccc(CC(=O)N(Cc2nc3cc(Cl)ccc3o2)C2CCCC2)cc1OC`: the activation is 4.51% (inactive). In addition, the activation under setting [1] is -5.03%.
In the same order, the values of `CCCCCCCC(=O)Nc1c(-c2ccc(Cl)cc2)nc2cc(C)ccn12` are -5.12% (inactive) and 1.14%.
The corresponding values for `Cc1ccc(CNc2oc(-c3ccc(S(=O)(=O)N(C)Cc4ccccc4)cc3)nc2C#N)cc1` are -0.355% (inactive) and 4.09%.
In the same order, the values of `COc1ccc(-n2nnc3c(N4CCN(C(=O)c5ccc(Br)o5)CC4)ncnc32)cc1` are -8.62% (inactive) and -14.8%.
As to `O=C(c1ccc(-n2cnnn2)cc1)N1CCCC(N2CCCC2)C1` (stereo unspecified), the activation is 6.38% (inactive). The activation under setting [1] came out at 2.39%.
In the same order, the values of `CC(C)(Oc1ccc(Cl)cc1)C(=O)Nn1cnc2c(cnn2-c2ccccc2)c1=O` are 2.94% (inactive) and -1.1%.
On to `CN(Cc1ccccc1)C1(C(=O)NCC2COCCO2)Cc2ccccc2C1` (stereo unspecified), for which the activation was 2.27% (inactive). Moreover, the activation under setting [1] was -0.863%.
In the same order, the values of `N#CCc1nc2ncc(Br)cc2[nH]1` are -4.5% (inactive) and -5.31%.
Take `COc1ccc(CC2c3cc(OC)c(OC)cc3CC[N+]2(C)CCC(=O)OCCCCCOC(=O)CC[N+]2(C)CCc3cc(OC)c(OC)cc3C2Cc2ccc(OC)c(OC)c2)cc1OC` (stereo unspecified): the activation is 41.9% (inactive) and -3.83% (inactive) and 69.2% (active). The activation under setting [1] was 33.2% and 2.45% and 52.5%.
Consider `COC(=O)C1Cc2ccccc2CN1Cc1cccc(C(=O)N(C)C)c1` (stereo unspecified), for which the activation was 1.77% (inactive). Moreover, under setting [1], the activation was -13.5%.
Regarding `Cc1nn(-c2ccc(F)cc2F)c(C)c1CCC(=O)N1Cc2cccc3cccc(c23)C1`, the activation was 4.97% (inactive). In addition, the activation under setting [1] is 3.44%.
In the same order, the values of `O=C(Nc1ccc(C(F)(F)F)cc1)C1CCCN(c2ccc(-c3ccco3)nn2)C1` (stereo unspecified) are -4.36% (inactive) and -8.71%.
In the same order, the values of `CCCCCCC(=O)Nc1c(-c2ccc(OC)c(OC)c2)nc2cc(C)ccn12` are -2.82% (inactive) and 4.02%.
In the same order, the values of `COc1c(C=NNC(=O)c2cc(Br)ccc2O)sc2ccccc12` are -6.22% (inactive) and -11.5%.
On to `CC1Cc2c(NC(=O)CSCc3ccccc3)nn(C)c2NC1=O` (stereo unspecified), for which the activation is 3.06% (inactive). Further, the activation under setting [1] was determined as -2.58%.
The corresponding values for `COc1ccccc1CNC1CC2CCC1(C)C2(C)C` (stereo unspecified) are 7.42% (inactive) and 2.21%.
On to `O=C(O)CCC(=O)Nc1nc2c(s1)CCCC2`, for which the activation is 1.28% (inactive). The activation under setting [1] was -0.361%.
For the compound `O=C(Nc1nc2c(s1)CCC2)c1cnn(Cc2ccccc2)c1`, the activation is -0.747% (inactive). In addition, the activation under setting [1] was -2.1%.
The corresponding values for `COc1cc2c(cc1OC)C(c1ccccc1)N(C(=O)c1cc3c(s1)-c1ccccc1OC3)CC2` (stereo unspecified) are -0.991% (inactive) and 6.66%.
The corresponding values for `COC(=O)C1=C(NC(=O)CSCc2ccccc2)CCS1` are -1% (inactive) and -1.58%.
In the same order, the values of `Clc1ccc(-c2noc3c2CN(CCn2cc(Cl)cn2)CC3)cc1` are 74.9% (active) and 54.3%.
For the compound `O=C(O)C1CC2CCCC(C1)C2=O` (stereo unspecified), the activation was 2.14% (inactive). Under setting [1], the activation was determined as 1.09%.
The corresponding values for `Cc1c(CN2CCn3cncc3C2)c(=O)n(-c2ccccc2)n1C` are 20.8% (inactive) and 15.6%.
The corresponding values for `CCCCNC(=O)c1c(C)c(C(=O)OCC)n(C)c1C` are -1.79% (inactive) and 26.8%.
In the same order, the values of `CC1CCN(C(=O)C(C)Nc2ccc3c(c2)OCO3)CC1` (stereo unspecified) are 3.12% (inactive) and 1.09%.
As to `O=C(Nc1cccc(Cl)c1)c1cn(CC2CCCO2)cc2c(=O)n(-c3ccccc3)nc1-2` (stereo unspecified), the activation is 6.66% (inactive). Further, the activation under setting [1] is 6.45%.
